Laboratory results as given in PubChem BioAssay.
Activity calls are given as the source filed them. Unless noted, no rule for the calls is given here.

Tests used:
[1] = resazurin metabolic signal in HepG2 cells – cell-based, resazurin fluorescence, 24 h, PK04 Diversity Set, profiling panel (AID 1172); conditions: HepG2 viability, higher = more signal
[2] = budding yeast growth changes without added modifier – OD600, strain BY4716, 24 h, basal condition, primary screen (AID 1173); conditions: S. cerevisiae BY4716 growth, OD600, 24 h; higher = more signal, called active from +8 up or from −8 down
[3] = viability profiling in MM1S myeloma cells – cell-based, resazurin fluorescence, basal, 24 h, PK04 Diversity Set, profiling panel (AID 1174); conditions: higher = more signal, called active from +8 up or from −8 down;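 also: MM1S multiple myeloma cell line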
[4] = target: Dihydroorotate dehydrogenase (quinone), mitochondrial (Plasmodium falciparum (isolate 3D7)) (UniProt Q08210); test: inhibition of P. falciparum DHODH – biochemical, C-terminal His tag, absorbance 600 nm, primary screen (AID 1175); conditions: PfDHODH enzyme, DCIP absorbance 600 nm; higher = more signal, called active from +8 up or from −8 down;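 also: recombinant parasite enzyme with a five histidine tag at its C terminus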
Sequence of Dihydroorotate dehydrogenase (quinone), mitochondrial (Plasmodium falciparum (isolate 3D7)) (Q08210 whole entry, looked up): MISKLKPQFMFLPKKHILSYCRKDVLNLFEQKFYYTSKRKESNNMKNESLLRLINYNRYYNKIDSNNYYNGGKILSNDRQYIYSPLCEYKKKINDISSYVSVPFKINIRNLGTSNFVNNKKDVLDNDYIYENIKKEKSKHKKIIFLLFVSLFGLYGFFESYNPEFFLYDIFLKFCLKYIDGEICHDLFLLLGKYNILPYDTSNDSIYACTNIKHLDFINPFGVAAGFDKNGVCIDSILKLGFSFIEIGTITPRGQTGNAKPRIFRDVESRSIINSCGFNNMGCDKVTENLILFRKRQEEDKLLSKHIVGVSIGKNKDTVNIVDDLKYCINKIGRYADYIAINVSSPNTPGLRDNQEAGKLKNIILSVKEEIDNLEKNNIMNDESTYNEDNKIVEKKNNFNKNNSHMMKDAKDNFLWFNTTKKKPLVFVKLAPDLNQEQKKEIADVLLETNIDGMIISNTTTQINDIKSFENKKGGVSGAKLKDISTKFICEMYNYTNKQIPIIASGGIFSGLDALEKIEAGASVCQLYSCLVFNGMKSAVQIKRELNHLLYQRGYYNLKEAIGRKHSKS

[5] = inhibition of PAO1 biofilm formation – strain PAO1, LB-PBS medium, absorbance 600 nm, primary screen (AID 1176); conditions: P. aeruginosa PAO1 growth/biofilm, A600, 12 h; higher = more signal
[6] = growth modulation of vineyard yeast isolate – strain RM11-1a, OD600, basal, 24 h, primary screen (AID 1177);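 also: cultures grown under basal conditions with no added stressor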; conditions: S. cerevisiae RM11-1a growth, OD600, 24 h; higher = more signal, called active from +8 up or from −8 down
[7] = growth of efflux-deficient E. coli DRC39 – strain DRC39, OD650, 24 h, E. coli filamentation inducers, primary screen (AID 1178);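 also: growth measured as culture turbidity by optical density at 650 nm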; conditions: E. coli DRC39 acrAB, higher = more signal, called active from +8 up or from −8 down
[8] = growth of efflux-deficient E. coli DRC39 – strain DRC39, OD650, 48 h, E. coli filamentation inducers, primary screen (AID 1179);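 also: screen aims at cell division blockers that make cells filament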; conditions: E. coli DRC39 delta-acrAB growth, higher = more signal, called active from +8 up or from −8 down
[9] = viability profiling in RPMI8226 myeloma cells – cell-based, resazurin fluorescence, basal, 24 h, PK04 Diversity Set, profiling panel (AID 1180); conditions: higher = more signal;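 also: RPMI8826 multiple myeloma cell line at 5000 cells per well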
[10] = target: E3 ubiquitin-protein ligase XIAP (Homo sapiens) (UniProt P98170); test: small molecules binding XIAP protein – biophysical, small-molecule microarray, fluorescence 635 nm, primary screen (AID 1181); conditions: higher = more signal;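 also: score merges 667 nm emission and signal to noise over triplicate slides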
Sequence of E3 ubiquitin-protein ligase XIAP (Homo sapiens) (P98170 whole entry, looked up, the tested form may be a part): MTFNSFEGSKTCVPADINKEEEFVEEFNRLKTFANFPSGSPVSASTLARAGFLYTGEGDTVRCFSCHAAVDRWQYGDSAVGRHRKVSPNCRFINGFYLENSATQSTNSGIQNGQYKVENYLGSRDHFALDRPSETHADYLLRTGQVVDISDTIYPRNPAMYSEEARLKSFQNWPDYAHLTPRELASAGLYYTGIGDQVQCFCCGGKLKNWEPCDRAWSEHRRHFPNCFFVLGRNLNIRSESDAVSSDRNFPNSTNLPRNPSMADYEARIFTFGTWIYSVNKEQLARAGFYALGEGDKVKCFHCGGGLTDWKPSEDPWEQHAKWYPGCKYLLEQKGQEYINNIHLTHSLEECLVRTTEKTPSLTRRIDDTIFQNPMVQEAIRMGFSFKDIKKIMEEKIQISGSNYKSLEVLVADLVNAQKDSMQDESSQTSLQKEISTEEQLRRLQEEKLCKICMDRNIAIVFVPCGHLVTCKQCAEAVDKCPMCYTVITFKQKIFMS

[11] = tested on: XIP peptide (Xip251-270) binding; test: XIP fragment 251-270 binding compounds – biochemical, small-molecule microarray, fluorescence 635/667 nm, 0.1 µg/mL protein, primary screen (AID 1182); conditions: fluorescent protein binding, 635 nm, higher = more signal, called active from +8 up or from −8 down
XIP peptide (Xip251-270) = test: compounds binding XIP fragment 251-270 – biochemical, small-molecule microarray, fluorescence 635/667 nm, 0.5 µg/mL protein, primary screen (AID 1183); conditions: fluorescence 635 nm, higher = more signal
[12] = blood-stage malaria parasite viability loss – strain 3D7, DAPI fluorescence, 100 nL, primary screen (AID 1184);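 also: parasites grown inside human red blood cells in medium with human serum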; conditions: P. falciparum 3D7 growth, 3 d, higher = more signal
[13] = target: Homeobox protein Hox-A13 (Mus musculus) (UniProt Q62424); test: disruptors of Hoxa13 oligonucleotide interaction – biochemical, fluorescence polarization, labeled oligonucleotide, primary screen (AID 1185); conditions: Hoxa13:DNA binding, 15 min, higher = more signal, called active from +8 up or from −8 down
Sequence of Homeobox protein Hox-A13 (Mus musculus) (Q62424 whole entry, looked up): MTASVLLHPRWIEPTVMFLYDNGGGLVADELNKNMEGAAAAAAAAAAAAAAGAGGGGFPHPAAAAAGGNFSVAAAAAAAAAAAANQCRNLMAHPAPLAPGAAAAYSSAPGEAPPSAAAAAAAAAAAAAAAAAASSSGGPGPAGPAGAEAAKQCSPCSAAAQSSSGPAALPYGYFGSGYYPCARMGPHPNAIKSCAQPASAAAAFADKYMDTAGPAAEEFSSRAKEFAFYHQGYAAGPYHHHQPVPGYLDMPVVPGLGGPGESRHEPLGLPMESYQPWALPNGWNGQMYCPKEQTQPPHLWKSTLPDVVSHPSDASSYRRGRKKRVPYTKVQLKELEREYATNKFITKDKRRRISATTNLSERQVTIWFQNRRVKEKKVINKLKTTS

[14] = blockers of DNA damage checkpoint Chk1 activation – imaging, HeLa, hydroxyurea, phospho-Chk1 antibody, percent positive cells, primary screen (AID 1186); conditions: hydroxyurea-induced phospho-Chk1 immunofluorescence imaging, higher = more signal
[15] = blockers of DNA damage checkpoint Chk1 activation – imaging, HeLa, hydroxyurea, phospho-Chk1 nuclear intensity, primary screen (AID 1187); conditions: hydroxyurea-induced phospho-Chk1 immunofluorescence imaging, higher = more signal

In the case of `COC(=O)[C@@]1(Cc2ccccc2)[C@H]2c3cc(C(=O)N(C)C)n(Cc4ccc(O)c(OC)c4)c3C[C@H]2CN1C(=O)c1ccccc1`, the z-score [1] is reported as 0.563, the z-score [2] is reported as 1.12 (inactive) and the z-score [3] is reported as 0.301 (inactive). For the same compound, the composite z-score [4] was -2.88 (inactive), the z-score [5] was 1.47 (inactive) and the z-score [6] was 0.458 (inactive). For the same compound, the z-score [7] was -0.846 (inactive), the z-score [8] was 0.202 (inactive) and the z-score [9] was -1.24. The composite z-score [10] was 0.0422, the composite z-score [11] was 0.332 (inactive) and the composite z-score (XIP peptide (Xip251-270)) was 0.664. For the same compound, the z-score [12] was -1.55, the z-score [13] was -5.2 (inactive) and the z-score [14] was 0.197 (inactive). For the same compound, the z-score [15] was -0.0257 (inactive).

In the case of `COCCCNC(=O)[C@]1(Cc2ccccc2)N=C(c2ccc(OCCCO)cc2)O[C@@H]1c1ccccc1N=[N+]=[N-]`, the z-score [1] is reported as 0.0754, the z-score [2] is reported as -1.75 (inactive) and the z-score [3] is reported as -2.61 (inactive). The composite z-score [4] was 0.828 (inactive), the z-score [5] was -0.674 (inactive) and the z-score [6] was -0.355 (inactive). The z-score [7] was 1.27 (inactive), the z-score [8] was 0.642 (inactive) and the z-score [9] was -2.73. The composite z-score [10] was -0.02, the composite z-score [11] was 0.829 (inactive) and the composite z-score (XIP peptide (Xip251-270)) was 0.576. The z-score [12] was -2.7, the z-score [13] was -4.42 (inactive) and the z-score [14] was -1.82 (inactive). For the same compound, the z-score [15] was -6.65 (inactive).

With `COc1ccc(C(=O)Nc2ccc(CN3C(=O)[C@@]4(O[C@@H](CC(=O)N5Cc6ccccc6C[C@H]5CO)[C@H]([Si](C)(C)c5ccc(OC)cc5)[C@H]4C)c4ccccc43)cc2)cc1` the z-score [1] was 0.473, the z-score [2] was -0.273 (inactive) and the z-score [3] was -1.66 (inactive). For the same compound, the composite z-score [4] was -3.48 (inactive), the z-score [5] was 0.896 (inactive) and the z-score [6] was 1.23 (inactive). The z-score [7] was 0.704 (inactive), the z-score [8] was 0.241 (inactive) and the z-score [9] was -1.04. The composite z-score [10] was -0.127, the composite z-score [11] was 1.38 (inactive) and the composite z-score (XIP peptide (Xip251-270)) was 0.701. For the same compound, the z-score [12] was -1.23, the z-score [13] was -2.48 (inactive) and the z-score [14] was 0.175 (inactive). For the same compound, the z-score [15] was 0.514 (inactive).

For `COc1ccc([Si](C)(C)[C@@H]2[C@@H](CC(=O)N(CCO)Cc3ccccc3)O[C@]3(C(=O)N(C)c4c(Br)cc(C)cc43)[C@H]2C)cc1`, the z-score [1] was -1.57, the z-score [2] was -0.951 (inactive) and the z-score [3] was -1.79 (inactive). The composite z-score [4] was 0.216 (inactive), the z-score [5] was 0.802 (inactive) and the z-score [6] was 1.64 (inactive). The z-score [7] was -0.109 (inactive), the z-score [8] was -0.75 (inactive) and the z-score [9] was -2.21. For the same compound, the composite z-score [10] was -0.174, the composite z-score [11] was 0.48 (inactive) and the composite z-score (XIP peptide (Xip251-270)) was 0.373. The z-score [12] was -1.48, the z-score [13] was -6.47 (inactive) and the z-score [14] was -0.743 (inactive). The z-score [15] was -1.69 (inactive).

With `C=C(C)[C@@H]1CC=C(C(O)C2C=CC3C(=O)N(C4CCCCC4)C(=O)C3N2Nc2ccc(OC)cc2)CC1` (some centres undefined) the z-score [1] was 0.14, the z-score [2] was 0.702 (inactive) and the z-score [3] was -0.0469 (inactive). For the same compound, the composite z-score [4] was -0.157 (inactive), the z-score [5] was 0.987 (inactive) and the z-score [6] was 0.0587 (inactive). The z-score [7] was -0.703 (inactive), the z-score [8] was -0.0015 (inactive) and the z-score [9] was 0.199. For the same compound, the composite z-score [10] was 0.356, the composite z-score [11] was 0.376 (inactive) and the composite z-score (XIP peptide (Xip251-270)) was 0.505. For the same compound, the z-score [12] was -0.409, the z-score [13] was -3.47 (inactive) and the z-score [14] was -0.385 (inactive). For the same compound, the z-score [15] was -0.393 (inactive).

For `CCC[C@@H]1C[C@@]1(CCC)[C@@H](NC(=O)c1cccs1)c1ccc(Cl)cc1`, the z-score [1] was 1.82, the z-score [2] was -0.779 (inactive) and the z-score [3] was 1.19 (inactive). For the same compound, the composite z-score [4] was -0.118 (inactive), the z-score [5] was 0.852 (inactive) and the z-score [6] was 0.235 (inactive). For the same compound, the z-score [7] was 0.279 (inactive), the z-score [8] was 0.372 (inactive) and the z-score [9] was 2.95. The composite z-score [10] was -0.193, the composite z-score [11] was -0.0569 (inactive) and the composite z-score (XIP peptide (Xip251-270)) was 0.0455. The z-score [12] was -0.76, the z-score [13] was -1.93 (inactive) and the z-score [14] was -0.248 (inactive). For the same compound, the z-score [15] was -0.143 (inactive).

In the case of `COCCOC(=O)N1C(=O)[C@@]2(c3cc(C#Cc4ccc(OC)cc4)ccc31)[C@H](C(=O)N1CCc3cc(OC)c(OC)cc3C1)[C@H]1C(=O)O[C@H](c3ccccc3)[C@H](c3ccccc3)N1[C@@H]2c1ccc(OCCO)cc1`, the z-score [1] is reported as -0.562, the z-score [2] is reported as 1.39 (inactive) and the z-score [3] is reported as -0.12 (inactive). For the same compound, the composite z-score [4] was -0.0739 (inactive), the z-score [5] was 1.27 (inactive) and the z-score [6] was 2.92 (inactive). For the same compound, the z-score [7] was -0.997 (inactive), the z-score [8] was -1.19 (inactive) and the z-score [9] was 0.54. For the same compound, the composite z-score [10] was 0.365, the composite z-score [11] was -0.266 (inactive) and the composite z-score (XIP peptide (Xip251-270)) was 0.688. The z-score [12] was -2.22, the z-score [13] was 2.6 (inactive) and the z-score [14] was 0.0413 (inactive). For the same compound, the z-score [15] was 0.277 (inactive).

In the case of `COc1cccc(C[C@H]2C[C@@H](CO[Si](C(C)C)(C(C)C)C(C)C)N3C(=O)[C@]4(C(C)=O)O[C@]23[C@H]2C(=O)N(C)C(=O)[C@H]24)c1`, the z-score [1] is reported as -1.03, the z-score [2] is reported as 2.01 (inactive) and the z-score [3] is reported as -0.713 (inactive). The composite z-score [4] was 0.564 (inactive), the z-score [5] was 1.32 (inactive) and the z-score [6] was 0.979 (inactive). The z-score [7] was -0.356 (inactive), the z-score [8] was -0.152 (inactive) and the z-score [9] was -2.81. For the same compound, the composite z-score [10] was 0.0264, the composite z-score [11] was 0.0522 (inactive) and the composite z-score (XIP peptide (Xip251-270)) was 0.459. For the same compound, the z-score [12] was -0.281, the z-score [13] was -3.12 (inactive) and the z-score [14] was 0.527 (inactive). For the same compound, the z-score [15] was 0.139 (inactive).

For `COc1ccc(C(=O)Nc2ccc3c(c2)[C@]2(O[C@@H](CCO)[C@H]([Si](C)(C)c4ccc(OC)cc4)[C@H]2C)C(=O)N3Cc2ccccc2)cc1`, the z-score [1] was -1.9, the z-score [2] was -2.35 (inactive) and the z-score [3] was -7.18 (inactive). For the same compound, the composite z-score [4] was -0.454 (inactive), the z-score [5] was 1.55 (inactive) and the z-score [6] was 2.47 (inactive). The z-score [7] was 0.799 (inactive), the z-score [8] was -0.167 (inactive) and the z-score [9] was -2.51. The composite z-score [10] was -0.165, the composite z-score [11] was 0.439 (inactive) and the composite z-score (XIP peptide (Xip251-270)) was 0.45. The z-score [12] was -2.88, the z-score [13] was -1.01 (inactive) and the z-score [14] was -0.583 (inactive). The z-score [15] was -0.644 (inactive).
